Measurements: PubChem BioAssay (NCI)
This is part of a sample that, as a whole, favours compounds with a hit. Of some 83,000 tested, about 20% had one in any assay.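 Step 1: grow cells in 96-well plates. Step 2: add test compound at a single concentration. Step 3: incubate 48 h. Step 4: record percent growth.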 A number with no mark means an inactive call. Active and inactive are the calls of the source. The calls were made as follows: active = growth percent below 10; inactive = the rest.

Tests used:
Test in all cases: NCI-60 one-dose screen, 48 h (100 = growth as untreated, 0 = no growth, -100 = all killed)
Conditions in all cases: 10 µM unless noted
NCI-H23 lung = tested on: NCI-H23 lung
NCI-H226 lung = tested on: NCI-H226 lung
NCI-H322M lung = tested on: NCI-H322M lung
HOP-62 NSCLC = tested on: HOP-62 NSCLC
NCI-H460 lung = tested on: NCI-H460 lung
HOP-92 NSCLC = tested on: HOP-92 NSCLC
NCI-H522 lung = tested on: NCI-H522 lung
A549/ATCC NSCLC = tested on: A549/ATCC NSCLC
786-0 renal = tested on: 786-0 renal
COLO 205 colon = tested on: COLO 205 colon

Structure (SMILES)	growth (NCI-H23 lung) [%]	growth (NCI-H226 lung) [%]	growth (NCI-H322M lung) [%]	growth (HOP-62 NSCLC) [%]	growth (NCI-H460 lung) [%]	growth (HOP-92 NSCLC)	growth (NCI-H522 lung)	growth (A549/ATCC NSCLC) [%]	growth (786-0 renal)	growth (COLO 205 colon)
C#CCOC(=O)[C@]1(C)CCC[C@]2(C)[C@H]3C[C@H]4C(C(C)C)=C[C@]3(CC[C@H]21)[C@@H]1C(=O)CCC(=O)[C@@H]14	84.1	85.9	102	80.1	90.9	54%	63.7%	76.9	88.5%	105%
C/C(=C\c1cnc(C)s1)[C@@H]1C[C@@H]2O[C@@H]2CCC[C@H](C)[C@H](O)[C@@H](C)C(=O)C(C)(C)[C@@H](O)CC(=O)O1	31.7	85.3	25.7	26.5	14.9	52.6%	-2.17% (active)	42.3	43.6%	-8.64% (active)
COC(=O)/C=C/c1cc(OC(C)=O)c2c(c1)C(C(=O)OC)C(c1ccc(OC(C)=O)c(OC(C)=O)c1)O2 (stereo not given)	21.3	81.7	55.4	20	13.8	33.7%	-20.8% (active)	37.4	19.8%	38.9%
C#CC[C@@H]1C[C@]2(C)[C@H]3CC[C@@H]4[C@H]5[C@H](C(=C)C)CC[C@]5(C(=O)O)CC[C@@]4(C)[C@]3(C)CC[C@H]2C(C)(C)[C@H]1O	47.9	29.1	67.5	59	10.4	-6.27% (active)	61.8%	16.9	-1.51% (active)	83.2%
CC1(c2ccccc2Cl)NC(=O)NC1=O (stereo not given)	95.2	98.6	98.8	86.4	106	83.1%	85%	91.2	99.2%	108%
CCOC(=O)C1=C(C)n2nc(CC#N)c(C#N)c2NC1c1ccc(CC)cc1 (stereo not given)	85.6	87.6	85.6	81.7	104	85.9%	85.5%	96.5	106%	97.8%
C#Cc1ccccc1NC(=O)c1sc2nc3c(cc2c1N)CCCCC3	88	88.3	101	99.5	104	93.2%	71.5%	99.2	123%	105%
C#Cc1ccccc1NC(=O)c1sc2nc3c(cc2c1N)CCCCCC3	53.5	83.4	82.7	76.8	33.4	67.6%	72.1%	51.4	17%	47.4%
Oc1ccccc1-c1nc2c3ccccc3c3ccccc3c2o1	85.5	85.8	92.4	101	69.6	83.8%	99.3%	90.9	99.2%	85.7%
COC(=O)c1nc(-c2ccccc2)oc1S(=O)(=O)n1nc(C)cc1N	92.1	110	91.8	97	96.9	49.5%	-25.8% (active)	94.9	80.6%	-63.9% (active)
O=C(Nc1cc(Br)ccn1)c1cc2cc(Nc3nc(-c4ccccc4)nc4ccccc34)ccc2oc1=O	98.6	117	111	103	106	105%	95.2%	104	94.2%	105%
Cc1cc(C)nc(NS(=O)(=O)c2ccc(Nc3ccc4c5c(n(CCCN(C)C)c(=O)c4c3)-c3ccccc3C5=O)cc2)n1	83.9	83.3	109	70.1	28.9	90.1%	73%	52.3	80.5%	70.4%
CCSc1ccc(C2C(Br)C(=O)N2c2cc(OC)c(OC)c(OC)c2)cc1 (stereo not given)	25.2	50.2	50.5	30	10.1	28.2%	7.68% (active)	18.2	8.1% (active)	-38.5% (active)
Cc1ccc(C(=O)O)o1	100	104	105	109	108	89.9%	87%	93.1	97.1%	107%
